Measurements published in the supplement of paper PMC3334620.
In all, about 33,000 sequences were measured (“E-score (-0.5 to 0.5)”: median about -0.016, highest 2% from about 0.32 on). Only a selection was taken, and the highest values are over-represented in it overall.

biological target: T1, Stp1 (UniProt B3LFK1); test: PBM E-score (8-mer binding enrichment) (E-score (-0.5 to 0.5)); higher = stronger / more preferred TF binding; settings: protein concentration: 200 nM; construct: GST-full length
T1 sequence: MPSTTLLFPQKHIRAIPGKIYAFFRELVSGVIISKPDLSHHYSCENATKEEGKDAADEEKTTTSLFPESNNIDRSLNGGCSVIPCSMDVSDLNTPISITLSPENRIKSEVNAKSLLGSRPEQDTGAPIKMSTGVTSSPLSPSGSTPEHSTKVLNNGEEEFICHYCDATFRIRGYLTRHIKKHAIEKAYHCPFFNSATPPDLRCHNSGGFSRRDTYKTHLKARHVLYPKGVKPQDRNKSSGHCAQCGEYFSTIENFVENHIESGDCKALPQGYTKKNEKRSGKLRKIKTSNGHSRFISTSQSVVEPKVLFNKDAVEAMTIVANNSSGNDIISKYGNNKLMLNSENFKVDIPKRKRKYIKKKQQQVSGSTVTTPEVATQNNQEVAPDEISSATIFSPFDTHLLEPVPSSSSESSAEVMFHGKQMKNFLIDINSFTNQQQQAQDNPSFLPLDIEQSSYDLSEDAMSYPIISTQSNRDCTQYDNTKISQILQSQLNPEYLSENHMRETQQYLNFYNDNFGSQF
Protocol: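 Universal 'all 10-mer' protein binding microarrays (Agilent AMADID 015681) probed with GST-tagged S. cerevisiae TFs (full-length or DBD) made by in vitro transcription/translation (PURExpress), about 100-200 nM. Bound TF was detected with fluorescent anti-GST. Each ungapped 8-mer (which stands for itself and its reverse complement) is scored by the PBM enrichment score (E-score), a modified Wilcoxon-Mann-Whitney statistic from -0.5 to +0.5, computed with the Universal PBM Analysis Suite. Scale: above 0.35 generally sequence-specific binding.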

Sequence | PBM E-score
ACGCCTCA | 0.313
GCCGCGCA | 0.476
CGGTTATC | -0.0601
GTACACGA | 0.136
CAATACGC | 0.175
GCACGTGA | 0.135
ATGGCGGG | -0.132
GAGGCACC | 0.239
CCATACGC | 0.0591
CGCCATAC | 0.194
AAAACGGT | -0.0136
CCACCTGC | -0.021
ATCCGTAC | 0.28
ACTGGTCA | -0.105
AGGCGGGA | -0.183
AAACCGGG | -0.195
TCCCCAAA | -0.0405
GAAGTGCC | 0.309
TCGCCGCA | 0.448
AACACGGA | 0.199
AGCGCTGA | -0.0259
CCGCGCTC | 0.235

Sequence | PBM E-score
ACGCCGGA | 0.00769
GCGGCAGC | 0.334
CCGGTAGG | 0.0318
CCTCTACC | -0.24
GAAACGGA | 0.132
ACAGGGCG | 0.351
GCACGGAC | 0.28
AGCCGAAC | -0.0533
GCGCCTCC | 0.293
CCCGTGAG | -0.0263
CTCGGCTC | 0.029
GAGGCAGA | -0.118
ACGGCGGG | 0.289
CCCGTTGA | -0.0684
AGTGCAGG | -0.0709
CGACGCCA | 0.106
GAAATGCC | 0.358
CCAACAAG | 0.00906
GCTGCCCC | -0.0352
CCTAACAC | 0.067
AAGCGGGT | -0.0561
CGCAAGGC | 0.388

Sequence | PBM E-score
GCAAGCTA | -0.0537
ATTTGCCA | -0.0687
CACCCAGA | -0.257
GAAACCTA | -0.22
ACCAAGGT | 0.0467
CGCACCGA | 0.0478
ATATCGCC | 0.322
ATGCCGCA | 0.468
AAGTGACG | -0.00161
AGGGGGGG | -0.287
AAGTCTGG | -0.218
AGCCTCGC | 0.0691
GCAGCGCA | -0.103
CAAGGCAG | 0.0951
GGCGCCTA | 0.362
CCGGCGGA | 0.0459
CCGGCTCC | -0.129
CCGTGCAA | 0.325
CACACGGC | 0.471
AAGCTGTC | -0.113
CGGCTCAG | 0.379
GCCTACAC | -0.0439

Sequence | PBM E-score
ATGGATTA | -0.0582
ACACGGCT | 0.458
AACGCGCT | 0.0273
AATGCCGC | 0.465
GCCGGCGA | -0.00476
TACTGCGA | -0.159
TCCGCGGA | 0.0517
GCAGCGGC | 0.32
CGACTCGA | -0.115
CCCGTATA | 0.12
GGCGCGCC | 0.423
AAAGGACC | 0.0732
CCGGCATA | -0.183
ACCGTGCG | 0.371
TCTACCAA | -0.0725
CTCGGCGC | 0.382
AACGGCCT | 0.151
TCCGCTCA | -0.102
ATCGTACA | 0.0995
GCTGCCAC | 0.0537
GGAGGCAC | 0.148
TAGGTGGA | -0.21

Sequence | PBM E-score
GAAGCGCC | 0.337
AGCCGTGG | 0.334
GGGCAATA | 0.0993
AGTGGCAC | 0.209
CTGCCGGA | 0.02
ATTTCGCC | 0.336
ATGCTTGC | -0.24
CTAGACGA | 0.105
CTCGGCAA | 0.1
ACTGTGAA | 0.0195
CCCGCCGC | 0.332
AGGCATCA | 0.215
CCCCCGTA | -0.238
CATTTTGG | 0.114
AGCGCGGA | 0.0636
ACGGCCCA | 0.333
ACCGTCTA | -0.0765
TATTGAGA | 0.0944
GACGGCGA | 0.4
ATGCGCCG | 0.413
CACCGTAG | -0.0209
